Hits are enriched below; roughly 2.4% of the tested compounds scored in any of these assays.
PHOSPHO1 block: inhibitors of human PHOSPHO1 phosphatase. Q8TCT1. recombinant PHOSPHO1, absorbance phosphatase assay. inhibition, % at 13.3 µM. 1.1% of 290,000 active. AID 1565; in the data active = inhibition above about 60%
PABP1 MLLE inh: inhibitors of microRNA-mediated deadenylation, human PABP1 MLLE binding; 0.36% of 360,000 active; inhibition, % at 20 µM; GST-MLLE / FITC-PAM2 fluorescence polarization; in the data active = inhibition above about 35%, passing the limit was not always enough;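 note: plate controls were DMSO wells with GST-MLLE for no effect and wells lacking GST-MLLE protein for full effect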
Target sequence (P11940 whole entry, looked up): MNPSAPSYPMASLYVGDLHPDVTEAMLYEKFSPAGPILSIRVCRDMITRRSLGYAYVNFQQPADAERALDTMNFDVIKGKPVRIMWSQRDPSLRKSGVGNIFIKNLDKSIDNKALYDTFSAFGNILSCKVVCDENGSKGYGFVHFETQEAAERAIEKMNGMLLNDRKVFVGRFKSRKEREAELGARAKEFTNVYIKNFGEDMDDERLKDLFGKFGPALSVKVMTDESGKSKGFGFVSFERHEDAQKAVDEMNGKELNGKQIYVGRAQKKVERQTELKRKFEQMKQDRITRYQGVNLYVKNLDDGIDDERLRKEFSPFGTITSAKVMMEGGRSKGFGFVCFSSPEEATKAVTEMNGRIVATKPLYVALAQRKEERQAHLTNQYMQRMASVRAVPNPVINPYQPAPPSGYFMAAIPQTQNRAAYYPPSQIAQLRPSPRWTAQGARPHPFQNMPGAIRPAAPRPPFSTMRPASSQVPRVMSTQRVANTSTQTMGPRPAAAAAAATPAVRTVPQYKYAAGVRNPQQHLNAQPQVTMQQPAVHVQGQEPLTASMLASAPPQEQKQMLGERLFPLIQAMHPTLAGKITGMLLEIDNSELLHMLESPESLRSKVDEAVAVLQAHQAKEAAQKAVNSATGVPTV
PABP polyA inh: PABP-poly(A) binding inhibition; AID 2014; PABP-poly(A) RNA binding, fluorescence polarization; calls only at 35 µM; P11940; 1% of 290,000 active;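 note: calls also rest on retests at 20 µM and on dose response follow-up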
eIF4H inh: inhibitors of RNA binding by human eIF4H | Q15056 | eIF4H fluorescence polarization binding assay | inhibition, % at 35 µM | 0.94% of 290,000 active;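 note: calls also rest on retests at 20 µM and on dose response follow-up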
Efa HMGR inh: inhibitors of class II HMG-CoA reductase from Enterococcus faecalis. purified E. faecalis HMGR, NADPH absorbance 340 nm kinetic. inhibition, % at 10 µM. 0.41% of 190,000 active. AID 1066;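 active = inhibition above a set limit, the median over all tested compounds plus 3 SD, cut at about 9.5% in these data; inconclusive = no clear call, values can overlap the other calls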;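 note: enzyme runs in reverse so mevalonate oxidation gives rising NADPH absorbance; 0% = complete reaction with DMSO and 100% = background rate lacking mevalonate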
* = called active by the depositor; i = inactive; ? = inconclusive; nt = no result given; + = active, no number. Unless noted, the rule behind the calls is not given here.

SMILES	PHOSPHO1 block	PABP1 MLLE inh	PABP polyA inh	eIF4H inh	Efa HMGR inh
COc1ccc(NC(=O)CSc2nnc(N)s2)c([N+](=O)[O-])c1	-20	12	i	-9	-1
S=C(NCCN1CCOCC1)Nc1ccccc1Cl	-10	9	i	9	-4
Cc1cc(NC(=O)Nc2cc(C)nn2-c2ccccc2)n(-c2ccccc2)n1	-7	4	i	-2	1
CC1(c2ccccc2)NC(=S)N2C1NC(=S)N2c1ccccc1 (stereo not given)	61*	-30	i	-2	2
O=c1c2ccccc2nc(-c2ccc([N+](=O)[O-])cc2)n1O	61*	2	i	3	-2
O=S(=O)(c1ccccc1)c1nc(NCc2ccccc2)sc1Cl	-16	-8	i	-6	-2
COc1ccc(Cc2c(C(C)(C)C)nc3c(C)cc(Br)cn23)c(C)c1	nt	47*	nt	nt	nt
Cc1ccc(S(=O)(=O)NCc2cccc([N+](=O)[O-])c2)cc1	nt	6	nt	nt	nt
S=c1[nH]nc(NCCCN2CCOCC2)s1	62*	4	i	-10	nt
N#CC1=C(N)Oc2cc(N)ccc2C1c1ccc(F)cc1F (stereo not given)	29	-28	+	59	nt
O=C(NC1C2CC3CC(C2)CC1C3)c1ccc(Br)o1 (stereo not given)	45	-2	i	0	nt
NC(=O)c1c(NC(=O)c2ccc(S(=O)(=O)N3CCOCC3)cc2)sc2c1CCCCC2	-22	10	i	-5	2
CN(C)C(=O)c1ccc(NC(=O)c2cccc(-n3cnnn3)c2)cc1	nt	-56	nt	nt	nt
CN(C(=O)c1ccccc1Cl)c1ccccc1C(=O)NCc1ccccc1	61*	1	i	-2	nt
CCOC(=O)CSC1=N/C(=C\c2cccnc2)C(=O)N1c1ccc(OC)cc1	6	16	i	0	1
Cc1ccc(S(=O)(=O)/C(C#N)=C/c2c(N3CCOCC3)nc3c(C)cccn3c2=O)cc1	-1	0	?	?	nt
CCN(CC)c1ccc(NC(=O)c2ccccc2)cc1S(=O)(=O)Nc1ccccc1OC	95*	27	i	1	2
Cc1nc2c(c(=O)n1CCC1=CCCCC1)c1nc3ccccc3nc1n2/N=C/c1ccco1	11	14	+	68*	-3
O=C(CC1SCCNC1=O)Nc1ccc(F)c(Cl)c1 (stereo not given)	-20	2	i	-1	16*
CCNC(=O)CN(C1CCCCC1)S(C)(=O)=O	-5	-5	i	-3	2
Cc1ccc(C)n1Cc1ccc(C(=O)O)cc1	22	16	+	93*	7
CN1c2ccccc2C(O)=C(C(=S)Nc2ccccc2)S1(=O)=O	-15	29	i	1	0
COCCNC(=O)C(c1ccc(F)cc1)N(C(=O)CCC(=O)Nc1nccs1)c1ccc(C)cc1 (stereo not given)	13	5	i	-7	-3
Cc1cc(C)nc(SCNC(=O)c2ccc(Cl)cc2)n1	41	44*	i	0	-1
N=c1c(C(=O)NCc2ccco2)cc2c(=O)n3ccccc3nc2n1CC1CCCO1 (stereo not given)	nt	47*	nt	nt	nt
SMILES	PHOSPHO1 block	PABP1 MLLE inh	PABP polyA inh	eIF4H inh	Efa HMGR inh
O=C(CCC(=O)N1CCN(Cc2ccc(F)cc2)CC1)Nc1nnc(C(F)(F)F)s1	-21	-10	i	-10	nt
COc1ccc(S(=O)(=O)Nc2ccccc2)cc1	nt	-7	nt	nt	nt
COC(=O)C1=COC(OC2OC(CO)C(O)C(O)C2O)C2C(C)CC(=O)C12 (stereo not given)	nt	-4	nt	nt	nt
CCC(=O)Nc1cc2nn(-c3ccc(C)cc3)nc2cc1C	63*	15	i	-8	4
Cc1cccc(N2CN(S(=O)(=O)c3cccc([N+](=O)[O-])c3)c3nc4ccccc4nc32)c1	nt	2	nt	nt	nt
CCOc1ccccc1N1CCN(CC(=O)N(CC(C)C)c2c(N)n(CC(C)C)c(=O)[nH]c2=O)CC1	8	-4	+	9.0*	5
CCOC(=O)c1cc(=O)n2nc(-c3ccc(C)cc3)nc2s1	75*	-9	i	-15	-7
O=C(COc1ccc(C(=S)N2CCOCC2)cc1Cl)Nc1ccccc1Cl	45	41*	i	9	-2
CCC(C)Nc1nc(-c2c[nH]c3ccccc23)cs1 (stereo not given)	28	3	i	0	nt
O=C(NCc1ccccn1)c1ccc(N2CCCC2)c([N+](=O)[O-])c1	63*	7	i	1	5
CCC(=O)OC1(C)C(=O)C=C2C=C(c3ccsc3)OC=C2C1=O (stereo not given)	9	-28	+	93*	nt
Cc1ccc2c(c1)N(CC(=O)NCCCN1CCCCC1)C(=O)CO2	32	-5	i	-8	nt
Cc1ccc2cc3c(N)[nH]nc3nc2c1	-64	-14	i	9	-3
O=C(CSc1ncc(-c2ccc(F)cc2)[nH]1)NCc1ccco1	74*	20	i	4	-2
O=C1NCCN/C1=C\C(=O)c1cccc(Br)c1	28	-8	i	0	nt
Nc1nc(-c2ccccc2)c(-c2ccccc2)n1N	35	3	+	54	nt
COC(=O)CSc1nc(SC)nc2c1sc1nc(-c3ccco3)c3c(c12)CC(C)(C)OC3	nt	-11	nt	nt	nt
O=C(Nc1ccc2c(c1)OCO2)c1cc2ncc(Br)cn2n1	11	-8	+	54*	-1
O=C(O)Cc1cn(Cc2ccc(F)cc2)c2ccccc12	-5	8	i	12	4
CCOC(=O)C1(Cc2ccccc2)CCCN(CCCn2cccn2)C1 (stereo not given)	64*	-6	i	5	-1
CC(=O)Nc1ccc(SC[C@H](Cc2ccccc2)N2CC[C@@H](O)CCC2=O)cc1	nt	41*	nt	nt	nt
OCC[C@@H]1C[C@H](O)[C@@H](O)[C@]2(OCCc3ccccc32)O1	36	0	i	-2	nt
CCCCN(C(=O)c1ccc2c(c1)S(=O)(=O)N=C1CCCCCN12)c1c(N)n(CCCC)c(=O)[nH]c1=O	nt	8	nt	nt	nt
c1cnc2c(-c3ccc4nccn4c3)cccc2c1	nt	-23	nt	nt	nt
CCN1CCN(C(=S)Nc2cc(S(=O)(=O)N(CC)CC)ccc2C)CC1	24	-10	i	-8	-4
